This note sets out measurements from the OligoGym collection.
Further: reference of the scale not given here.

For one experiment, the target named is NOL7. Kind of experiment: pooled miR-30 sensor sort-seq; sequence = guide strand. Particulars: shRNA.
TTATTTACAGTAGTCCTGTTGG: the sensor-assay potency score (higher = more potent) was -0.0686.
In the case of TTTTTGTACTTTAACTTTCTTG, the sensor-assay potency score (higher = more potent) is -0.529.
AACTTATTTACAGTAGTCCTGT displayed a sensor-assay potency score (higher = more potent) of -0.21.
Turning to TTAGTCTGTGAAGCTGTGGTTA, the sensor-assay potency score (higher = more potent) is -0.246.
Regarding TTGTACTTTAACTTTCTTGGAG, the sensor-assay potency score (higher = more potent) was -0.0182.
TCGATGAACAGCTCCTCGCGTC came in with a sensor-assay potency score (higher = more potent) of -0.7.

The next experiment has as its target NOLC1. Described as above. Particulars: shRNA.
As for TTGCTTTTTAGGTACAGTCTTC, the sensor-assay potency score (higher = more potent) was -0.681.
Consider TTAGCTTTCTTAGCCACTGGTC, for which the sensor-assay potency score (higher = more potent) was -0.169.
Take TTTAGGTACAGTCTTCTTGGGG: the sensor-assay potency score (higher = more potent) was -0.268.
Still for that read-out and setting: the value for TAACTTTCGCTCTGGGACCTTG was -0.857; that for TTGCTTTAGAGACTACTGCCTT was -0.589; that for TTAGGTACAGTCTTCTTGGGGG was 0.125.
The same measure, in the same setting: the value for TTTAGTCTGAGCTTTAACTGTC was 0.463; that for TTGCCTGTAACTTTCGCTCTGG was 0.151; that for TTGACCTGGACAGAGATTGAGC was -0.52.
Regarding TTTGGTGAACTTCAAAACCTGA, the sensor-assay potency score (higher = more potent) was -0.529.

A further experiment concerns the target NOMO3. Described as above. The following applies: shRNA.
The sequence TGGAACACCATCTCCTTCGGGT registered a sensor-assay potency score (higher = more potent) of -0.53.
The sequence TTTGGTGCAATTTTGATGGTGA yielded a sensor-assay potency score (higher = more potent) of 0.652.
Same read-out and setting: the result for TTGTCTCTTTGCATCTTCTGGG reads -0.0196.
Same read-out and setting: the result for TATCTGACCACAGACACTGAAC reads -1.06; that for TAACTCATCTACCATCTCCTGC, -0.337.
The same measure, in the same setting: the value for TTATTCATCTGCTTGACGGTGT was 0.998; that for TAACAGTGATTTTCTCTCCAGA was -0.602.
As for TTATTTTGTATTTTCCAGGGAG, the sensor-assay potency score (higher = more potent) came out at 0.546.
For the sequence TAGAACGCTTGCTCAAACCGGT, the sensor-assay potency score (higher = more potent) came to 0.161.
Still for that read-out and setting: the result for TAAAGCTTGACCCATAACGTAG reads -0.74; that for TTGTCTTCTGTTTCTTGGCTTG, -0.491.
The same measure, in the same setting: the result for TATGATGTTTACATCATCGATG reads -0.855; that for TTGATCTCCACGTCCGACTTGA, 0.49.
TTGGTGTACAGCTTTATCTCGA: the sensor-assay potency score (higher = more potent) came out at 0.0866.
Turning to TTCACCTTCCTCATTGCCGTTT, the sensor-assay potency score (higher = more potent) was -0.31.
The same measure, in the same setting: the value for TGTTGCAACAATGTCAGCCAGC was -0.925.

Another experiment concerns the target NOTCH4. The description is as above. The following applies: shRNA.
In turn, TTCTTGGTTCCAACTTAGGGGT returned a sensor-assay potency score (higher = more potent) of -0.898.
The same measure, in the same setting: the result for TTAGGGTTCTTAAATAGCGATA reads -1.36; that for TTTAGGGTTCTTAAATAGCGAT, -1.06.
TTGGCTGAACAGAAGTCCCGAA displayed a sensor-assay potency score (higher = more potent) of -0.0674.
Sequence TAGGGGTACACCATGTCCCTGC came in with a sensor-assay potency score (higher = more potent) of 0.0292.
TATATAGGAAAGAACATCTTAC: the sensor-assay potency score (higher = more potent) came out at 0.0056.
On the same count and under the same terms, the result for TTTCTGGTCCTTACATATCTGC reads -1.07; that for TATCTTCCTCGCATTATCGCAG, -0.574.
